SMILES strings stand for the structures. Counter-ions that a name gives are not always drawn.

This assay has as its system Danio rerio larvae (5 dpf). In words: 1-h baseline activity (% time moving, periods 1-6) minus DMSO control (percentage points); higher = more locomotor activity than DMSO larvae. The conditions noted are these: 10 µM; exposure time: 3 h pre-incubation + 3 h imaging. The method, then: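 Wild-type 5 dpf zebrafish larvae (n=48 per drug, 96-well plates, 28.5 °C) were exposed to Tocris FDA-approved library compounds at 10 µM (0.1% DMSO) for 3 h before and 3 h during imaging. Images were taken every 6 s during visual (moving coloured lines) and acoustic stimuli, and larvae were tracked with the DeepLabCut-based Z-LaP Tracker. Each behavioural measure is the treated-group mean minus the DMSO vehicle control mean (n=844), in percentage points. This mapping covers compounds with 4-character plate codes.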
`CC1(C)O[C@@H]2[C@@H](CO[C@@]3(COS(N)(=O)=O)OC(C)(C)O[C@@H]23)O1` [Topiramate]: the 1-h baseline activity was 9.54. With `CCCc1nc(C(C)(C)O)c(C(=O)O)n1Cc1ccc(-c2ccccc2-c2nnn[nH]2)cc1` [Olmesartan], the 1-h baseline activity was determined as 10.4. With `NS(=O)(=O)Cc1noc2ccccc12` [Zonisamide], the 1-h baseline activity worked out at 2.49.

`COc1ccccc1OCCNCC(O)COc1cccc2[nH]c3ccccc3c12` (stereo not given) [Carvedilol]: the 1-h baseline activity is -12.4. Turning to `CN/C(=N\CCSCc1nc[nH]c1C)NC#N` [Cimetidine], the 1-h baseline activity was 0.11. For the compound `CCCCNc1cc(C(=O)O)cc(S(N)(=O)=O)c1Oc1ccccc1` [Bumetanide], the 1-h baseline activity is 3. For the compound `Cc1nnc(C(C)C)n1C1C[C@H]2CC[C@@H](C1)N2CC[C@H](NC(=O)C1CCC(F)(F)CC1)c1ccccc1` (stereo in doubt) [Maraviroc], the 1-h baseline activity was -3.33.

`Cc1ccsc1C(=CCCN1CCC[C@@H](C(=O)O)C1)c1sccc1C` [Tiagabine hydrochloride]: the 1-h baseline activity amounted to 7.89. For the compound `Cc1nc(-c2ccc(OCC(C)C)c(C#N)c2)sc1C(=O)O` [Febuxostat], the 1-h baseline activity is -2.75. To `CCOC(=O)c1ncn2c1CN(C)C(=O)c1cc(F)ccc1-2` [Flumazenil] belongs 1.03; to `COc1ccc(C[C@@H](C)NC[C@H](O)c2ccc(O)c(NC=O)c2)cc1` [Arformoterol tartrate], 41.7.

Take `C[C@H]1C[C@@H]2[C@H]([C@@H](O)C[C@@]3(C)[C@H]2CC[C@]3(O)C(=O)CO)[C@@]2(C)C=CC(=O)C=C12` [Methylprednisolone]: the 1-h baseline activity was -0.716. `COc1cc2ncnc(Nc3ccc(F)c(Cl)c3)c2cc1OCCCN1CCOCC1` [Iressa]: the 1-h baseline activity is -6.95. On to `CC(=O)Oc1ccccc1C(=O)O` [Aspirin], for which the 1-h baseline activity is -0.776. Take `O=C(Nc1c(Cl)cncc1Cl)c1ccc(OC(F)F)c(OCC2CC2)c1` [Roflumilast]: the 1-h baseline activity is -15.9.

Turning to `Cc1ccccc1C(=O)Nc1ccc(C(=O)N2CCCC(O)c3cc(Cl)ccc32)c(C)c1` (stereo not given) [Tolvaptan], the 1-h baseline activity was found to be 0.214. As for `C[C@]12CCC(=O)C=C1CC[C@@H]1[C@@H]2[C@@H](O)C[C@@]2(C)[C@H]1CC[C@]2(O)C(=O)CO` [Hydrocortisone], the 1-h baseline activity stood at 1.95. Turning to `CCCCCOC(=O)Nc1nc(=O)n([C@@H]2O[C@H](C)[C@@H](O)[C@H]2O)cc1F` [Capecitabine], the 1-h baseline activity was found to be 6.82. In the case of `CC(C)(C)NC(=O)[C@@H]1C[C@@H]2CCCC[C@@H]2CN1C[C@@H](O)[C@H](Cc1ccccc1)NC(=O)[C@H](CC(N)=O)NC(=O)c1ccc2ccccc2n1` [Saquinavir mesylate], the 1-h baseline activity is -10.4. Consider `CN1CCC[C@@H]1Cc1c[nH]c2ccc(CCS(=O)(=O)c3ccccc3)cc12` [Eletriptan hydrobromide], for which the 1-h baseline activity was found to be 2.42.

In the case of `O=C(O)CCCc1ccccc1` [Sodium 4-Phenylbutyrate], the 1-h baseline activity was 0.969. In the case of `NS(=O)(=O)c1cc(C(=O)O)c(NCc2ccco2)cc1Cl` [Furosemide], the 1-h baseline activity was determined as 5.77. Take `Nc1ncn([C@H]2C[C@H](O)[C@@H](CO)O2)c(=O)n1` [Decitabine]: the 1-h baseline activity came out at 1.07. For the compound `Nc1nc2[nH]cc(CCc3ccc(C(=O)N[C@@H](CCC(=O)O)C(=O)O)cc3)c2c(=O)[nH]1` [Pemetrexed], the 1-h baseline activity is -1.52. With `O=C(O[C@@H]1C[C@@H]2C[C@H]3C[C@H](C1)N2CC3=O)c1c[nH]c2ccccc12` [Dolasetron mesylate], the 1-h baseline activity was -3.58.

Turning to `NC(=O)c1ncn([C@@H]2O[C@H](CO)[C@@H](O)[C@H]2O)n1` [Ribavirin], the 1-h baseline activity is 1.15. For the compound `CC/C(=C(\c1ccccc1)c1ccc(OCCN(C)C)cc1)c1ccccc1` [Tamoxifen citrate], the 1-h baseline activity is 26.3.

As to `CS(=O)(=O)CCNCc1ccc(-c2ccc3ncnc(Nc4ccc(OCc5cccc(F)c5)c(Cl)c4)c3c2)o1` [Lapatinib], the 1-h baseline activity was -5.01.

As to `COc1cc(Nc2c(C#N)cnc3cc(OCCCN4CCN(C)CC4)c(OC)cc23)c(Cl)cc1Cl` [Bosutinib], the 1-h baseline activity was -17.1. As for `C#C[C@]1(O)CC[C@H]2[C@@H]3CCC4=CC(=O)CC[C@@H]4[C@H]3CC[C@@]21CC` [Levonorgestrel], the 1-h baseline activity was -8.79. For `CC(C)C(=O)OCC(=O)[C@@]12O[C@H](C3CCCCC3)O[C@@H]1C[C@H]1[C@@H]3CCC4=CC(=O)C=C[C@]4(C)[C@H]3[C@@H](O)C[C@@]12C` [Ciclesonide] the value was -10.2; for `Brc1c(NC2=NCCN2)ccc2nccnc12`, -17.8; for `CC(C)Nc1cccnc1N1CCN(C(=O)c2cc3cc(NS(C)(=O)=O)ccc3[nH]2)CC1` [Delavirdine mesylate], -4.01. For `COCCCOc1cc(C[C@@H](C[C@H](N)[C@@H](O)C[C@H](C(=O)NCC(C)(C)C(N)=O)C(C)C)C(C)C)ccc1OC` [Aliskiren hemifumarate], the 1-h baseline activity is -5.54. For `CCN(Cc1ccncc1)C(=O)C(CO)c1ccccc1` (stereo not given) [Tropicamide] the value was -5.81; for `CC(=O)O[C@H]1C(=O)[C@@]2(C)[C@H]([C@H](OC(=O)c3ccccc3)[C@]3(O)C[C@H](OC(=O)[C@H](O)[C@@H](NC(=O)c4ccccc4)c4ccccc4)C(C)=C1C3(C)C)[C@]1(OC(C)=O)CO[C@@H]1C[C@@H]2O` [Taxol], 1.47; for `C=C1[C@H](CO)[C@@H](O)C[C@@H]1n1cnc2c(=O)[nH]c(N)nc21` [Entecavir], -2.24.

For the compound `CCCN(CCC)S(=O)(=O)c1ccc(C(=O)O)cc1` [Probenecid], the 1-h baseline activity was -2.34. Consider `CN1CC2c3ccccc3Oc3ccc(Cl)cc3C2C1` (stereo not given) [Asenapine maleate], for which the 1-h baseline activity came to 30.8. For the compound `Nc1nc(F)nc2c1ncn2[C@@H]1O[C@H](CO)[C@@H](O)[C@@H]1O` [Fludarabine], the 1-h baseline activity was 4.33.

Values taken from the supplement of paper PMC9950053.
